Screen size: about 5,500 compounds; about 2,000 (36%) were called active. Not shown: some 18% with an inconclusive outcome. No stated cut-off is given here; in the data, active means normalized growth mostly below about 0.91 (no sharp cut-off); inconclusive means no clear call, values can overlap the other calls; inactive means mostly above about 0.92. The list shows a part of the results.
Test: chemical genetic growth profiling, strain panel (AID 1159580);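 further: tested at 20 µM; growth read once vehicle control cultures reached saturation at 30 °C; 1 = growth at the plate median or of vehicle wells; lower values mean less growth of the strain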
Details: S. cerevisiae deletion strains, growth OD

Measured: normalized growth

O=c1c(O)c(-c2ccccc2)oc2cccc(O)c12
inactive: locus YDL005C, strain med2, hits give low values 0.997 | locus YDL040C, strain nat1, hits give low values 0.953 | locus YDR159W, strain sac3, hits give low values 0.89 | locus YDR195W, strain ref2 1.02 | locus YGL227W, strain vid30, hits give low values 0.929 | locus YHR013C, strain ard1, hits give low values 0.943 | locus YJL115W, strain asf1, hits give low values 0.906 | locus YKR091W, strain srl3, hits give low values 0.934 | locus YLR113W, strain HOG1, hits give low values 0.935 | locus YLR384C, strain iki3, hits give low values 0.922 | locus YMR125W, strain sto1, hits give low values 0.991 | locus YNL322C, strain KRE1 (second series), hits give low values 0.926 | locus YOR080W, strain dia2, hits give low values 0.925 | locus YPL106C, strain sse1, hits give low values 0.896 | locus YPL240C, strain hsp82, hits give low values 0.936 | locus YPL256C, strain CLN2, hits give low values 0.87
active: locus YAL021C, strain ccr4, hits give low values 0.725 | locus YAL026C, strain drs2, hits give low values 0.55 | locus YAL030W, strain snc1, hits give low values 0.881 | locus YBL061C, strain skt5, hits give low values 0.802 | locus YBR009C, strain hhf1, hits give low values 0.856 | locus YBR023C, strain chs3, hits give low values 0.666 | locus YBR171W, strain sec66, hits give low values 0.838 | locus YBR231C, strain swc5, hits give low values 0.733 | locus YBR279W, strain paf1, hits give low values 0.867 | locus YCL011C, strain gbp2, hits give low values 0.847 | locus YCL016C, strain dcc1, hits give low values 0.851 | locus YCL061C, strain MRC1, hits give low values 0.821 | locus YCL069W, strain vba3, hits give low values 0.816 | locus YCR088W, strain abp1, hits give low values 0.899 | locus YDR001C, strain nth1, hits give low values 0.891 | locus YDR069C, strain doa4, hits give low values 0.788 | locus YDR137W, strain rgp1, hits give low values 0.372 | locus YDR297W, strain sur2, hits give low values 0.919 | locus YDR334W, strain swr1, hits give low values 0.759 | locus YDR335W, strain msn5, hits give low values 0.852 | locus YDR392W, strain spt3, hits give low values 0.282 | locus YEL003W, strain gim4, hits give low values 0.875 | locus YEL037C, strain rad23, hits give low values 0.893 | locus YEL061C, strain CIN8 (second series), hits give low values 0.905 | locus YER015W, strain faa2, hits give low values 0.852 | locus YER016W, strain bim1, hits give low values 0.914 | locus YER111C, strain swi4, hits give low values 0.878 | locus YER155C, strain BEM2 (second series), hits give low values 0.751 | locus YFR010W, strain ubp6, hits give low values 0.726 | locus YGL167C, strain pmr1, hits give low values 0.886 | locus YGL173C, strain kem1, hits give low values 0.599 | locus YGL240W, strain doc1, hits give low values 0.739 | locus YGL253W, strain hxk2, hits give low values 0.621 | locus YHR027C, strain rpn1, hits give low values 0.751 | locus YHR030C, strain SLT2, hits give low values 0.72 | locus YHR079C, strain IRE1, hits give low values 0.839 | locus YHR142W, strain chs7, hits give low values 0.539 | locus YJL092W, strain hpr5, hits give low values 0.863 | locus YJL095W, strain BCK1 (second series), hits give low values 0.368 | locus YJL095W, strain BCK1, hits give low values 0.733 | locus YJL129C, strain trk1, hits give low values 0.673 | locus YJL154C, strain vps35, hits give low values 0.917 | locus YJL164C, strain tpk1, hits give low values 0.826 | locus YJL166W, strain qcr8, hits give low values 0.836 | locus YJL187C, strain SWE1, hits give low values 0.84 | locus YJR066W, strain TOR1, hits give low values 0.741 | locus YKL160W, strain elf1, hits give low values 0.881 | locus YKR026C, strain gcn3, hits give low values 0.917 | locus YLL001W, strain dnm1, hits give low values 0.826 | locus YLL026W, hits give low values 0.829 | locus YLL041C, strain sdh2, hits give low values 0.923 | locus YLR027C, strain aat2, hits give low values 0.842 | locus YLR221C, strain rsa3, hits give low values 0.815 | locus YLR258W, strain gsy2, hits give low values 0.84 | locus YLR262C, strain YPT6 (second series), hits give low values 0.304 | locus YLR320W, strain mms22, hits give low values 0.661 | locus YLR342W, strain FKS1, hits give low values 0.827 | locus YLR357W, strain rsc2, hits give low values 0.821 | locus YLR370C, strain arc18, hits give low values 0.789 | locus YML120C, strain ndi1, hits give low values 0.828 | locus YMR058W, strain fet3, hits give low values 0.206 | locus YMR129W, hits give low values 0.916 | locus YMR205C, strain PFK2, hits give low values 0.715 | locus YMR231W, strain pep5, hits give low values 0.304 | locus YNL071W, strain lat1, hits give low values 0.568 | locus YNL183C, strain NPR1, hits give low values 0.793 | locus YNL209W, strain ssb2, hits give low values 0.725 | locus YNL248C, strain rpa49, hits give low values 0.795 | locus YNR049C, strain mso1, hits give low values 0.89 | locus YOR001W, strain rrp6, hits give low values 0.818 | locus YOR070C, strain gyp1, hits give low values 0.835 | locus YOR083W, strain WHI5, hits give low values 0.826 | locus YOR106W, strain vam3, hits give low values 0.546 | locus YOR231W, strain MKK1, hits give low values 0.822 | locus YOR265W, strain rbl2, hits give low values 0.88 | locus YOR270C, strain vph1, hits give low values 0.445 | locus YOR290C, strain snf2, hits give low values 0.795 | locus YPL051W, strain arl3, hits give low values 0.696 | locus YPL078C, strain atp4, hits give low values 0.779

From PubChem BioAssay AID1159580 (chemical genetic matrix, 2015)
